Hit rate of the full screen: of about 340,000 compounds, about 2,100 (0.62%) were called active.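 The calls were made as follows: active = first-screen hits whose inhibition reached a set limit at any dose in the follow-up dose series; inconclusive = inhibition above the set first-screen limit but never retested; inactive = the rest.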 A selection follows. Measured potencies and affinities stand elsewhere.
These molecules were tested against Rac GTPase-activating protein 1 (Homo sapiens) (UniProt Q9H0H5) (assay: MgcRacGAP GTPase-activating activity inhibitors, confirmation, biochemical, ADP Hunter fluorescence, primary and confirmatory (AID 624330;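 also: fluorescence reports GDP produced by GAP-driven GTP hydrolysis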)). Details: MgcRacGAP-stimulated Rac1 GTP hydrolysis, at 30 µM, active compounds read high, GST-tagged Rac1 F28L mutant substrate.
Sequence of Rac GTPase-activating protein 1 (Homo sapiens) (Q9H0H5 whole entry, looked up): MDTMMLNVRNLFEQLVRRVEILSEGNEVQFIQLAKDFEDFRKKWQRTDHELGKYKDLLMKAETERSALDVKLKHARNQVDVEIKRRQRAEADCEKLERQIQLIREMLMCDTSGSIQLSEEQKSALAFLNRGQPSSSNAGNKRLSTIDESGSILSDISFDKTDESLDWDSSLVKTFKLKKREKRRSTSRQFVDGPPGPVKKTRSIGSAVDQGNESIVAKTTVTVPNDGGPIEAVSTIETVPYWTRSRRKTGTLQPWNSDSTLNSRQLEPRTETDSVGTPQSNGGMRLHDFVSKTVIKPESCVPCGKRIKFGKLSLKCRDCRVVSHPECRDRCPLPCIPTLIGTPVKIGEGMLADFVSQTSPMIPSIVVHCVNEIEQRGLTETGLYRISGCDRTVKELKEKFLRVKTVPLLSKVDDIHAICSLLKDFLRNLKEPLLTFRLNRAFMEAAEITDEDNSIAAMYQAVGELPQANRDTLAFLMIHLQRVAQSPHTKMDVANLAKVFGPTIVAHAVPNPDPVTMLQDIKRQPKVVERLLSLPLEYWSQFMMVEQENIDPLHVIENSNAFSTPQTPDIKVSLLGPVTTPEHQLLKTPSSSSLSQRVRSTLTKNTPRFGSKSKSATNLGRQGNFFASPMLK

inhibition, inactive:
COc1ccc(CN2C(=O)C(CC(=O)NCCCN(C)C)CC(C(=O)N(C)C)=C2C)cc1 (stereo not drawn) 12.7%
Cc1sc2ncnc(N(C)Cc3cccs3)c2c1C 10.9%
CN(CCc1ccccn1)c1ncnc2[nH]ncc12 6.58%
COc1ccc(CNC(=O)CCCn2nc([N+](=O)[O-])cc2C)cc1 9%
O=C1c2ccccc2C(=O)N1c1nc(-c2cccs2)cs1 13.9%
O=C1CCCCCCCN1Cc1ccccc1 1.03%
O=C1CCCCCN1Cc1ccccc1 3.56%
COc1ccc(NC(=O)Nc2ccon2)cc1OC 7.89%
CCc1ccc(S(=O)(=O)N2CCN(Cc3ccco3)CC2)cc1 6.82%
COc1ccc(CN2CCN(Cc3ccco3)CC2)cc1 29.8%
COc1cc(OC)c(OC)cc1CN1CCN(Cc2ccco2)CC1 20.1%
CCCc1ccc(S(=O)(=O)N2CCN(Cc3ccco3)CC2)cc1 8.89%
COc1ccc(CN2CCN(C(=O)c3ccco3)CC2)cc1OC 11.2%
Cc1cccc(CN2CCSCC2)c1 23.8%
FC(F)(F)c1ccc(CN2CCN(Cc3ccco3)CC2)cc1 15.3%
Cc1ccc(S(=O)(=O)N2CCN(Cc3ccco3)CC2)c(C)c1 3.78%
CCc1sc(C(=O)NCCCN2CCCC2=O)cc1Br -10%
Cc1ccc(C)c(S(=O)(=O)N2CCN(C(=O)CSc3ccccc3)CC2)c1 8.52%
CC(Sc1nnc(-c2ccncc2)n1C)C(=O)NCC1CCCO1 (stereo not drawn) 1.73%
CN(C)CCOC(=O)CC12CC3CC(C1)CC(CC(=O)OCCN(C)C)(C3)C2 5.06%
COc1cccc(CNC(=O)c2ccc(S(=O)(=O)N3CCCCC3)cc2)c1 9.59%
Cc1ccc(S(=O)(=O)Nc2cc(=O)[nH]c(SCC(=O)Nc3ccccc3C(F)(F)F)n2)cc1 5.86%
CCOC(=O)CC(NC(=O)CCc1c(C)nc2nc(C)nn2c1C)c1ccc(OC(C)C)cc1 (stereo not drawn) 8.74%
CCOc1ccc(C(=O)O)cc1OC 5.02%
CCN(CC)Cc1cc(C(C)=O)ccc1OCC(C)C -0.12%
CCOc1ccc(C(N)=O)cc1OC -0.9%
CCCOc1ccc(N)cc1N 18.7%
COc1ccc2[nH]c3c(c2c1)CCN1C(=O)C(CC(=O)NCCC2=CCCCC2)C[C@H](C(=O)N2CCCCC2)[C@@]31CCc1ccccc1 (stereo partly drawn) 3.14%
